From PubChem BioAssay (NCATS)
Results filed as inconclusive are left out. A call without a number means that no potency is given here. Active and inactive are the calls of the source. Unless noted, the call rests on the fitted dose curve; in most records, active means well fitted curve in the direction sought with a large enough effect; inconclusive means small, poorly fitted or top-dose-only effect, or another doubt; inactive means no such curve, though single readings can be large; an effect the other way counts as inactive or inconclusive.

Assays:
[1] = molecular target: Methanococcus maripaludis chaperonin (MmCpn) (UniProt Q6LX38); assay: High-Throughput Screening for Modulators of Cytosolic Chaperonin Activity: MmCpn Primary Screen (AID 488978);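 further: 50 nM MmCpn enzyme hydrolysing 30 µM ATP at 37 °C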
Chain of Methanococcus maripaludis chaperonin (MmCpn) (Q6LX38 1-543): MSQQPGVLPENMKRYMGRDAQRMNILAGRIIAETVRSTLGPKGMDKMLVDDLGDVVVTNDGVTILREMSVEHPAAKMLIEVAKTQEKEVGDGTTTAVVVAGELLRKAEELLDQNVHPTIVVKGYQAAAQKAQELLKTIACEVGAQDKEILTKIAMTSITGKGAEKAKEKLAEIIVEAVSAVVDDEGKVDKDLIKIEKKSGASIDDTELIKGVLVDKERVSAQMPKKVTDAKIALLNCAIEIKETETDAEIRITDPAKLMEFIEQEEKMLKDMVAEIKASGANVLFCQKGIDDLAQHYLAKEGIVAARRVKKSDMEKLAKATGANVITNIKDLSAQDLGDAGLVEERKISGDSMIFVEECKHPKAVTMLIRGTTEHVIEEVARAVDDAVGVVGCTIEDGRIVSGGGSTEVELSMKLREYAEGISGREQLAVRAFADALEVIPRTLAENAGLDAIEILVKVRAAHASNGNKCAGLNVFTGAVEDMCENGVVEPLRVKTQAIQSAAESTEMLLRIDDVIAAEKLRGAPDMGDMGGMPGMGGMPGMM
Summary of the method: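 MmCpn at 50 nM final was preincubated 5 min at RT with compound. ATP was then added at 30 uM final for 10 min at 37 C. ADP formed was detected by Transcreener HTRF (665/590 nm).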

[2] = molecular target: Thyrotropin receptor (Homo sapiens) (UniProt P16473); assay: qHTS Assay for Antagonists of the Thyroid Stimulating Hormone Receptor (AID 488980); further: series mostly up to about 58 µM
Chain of Thyrotropin receptor (Homo sapiens) (P16473 whole entry, looked up): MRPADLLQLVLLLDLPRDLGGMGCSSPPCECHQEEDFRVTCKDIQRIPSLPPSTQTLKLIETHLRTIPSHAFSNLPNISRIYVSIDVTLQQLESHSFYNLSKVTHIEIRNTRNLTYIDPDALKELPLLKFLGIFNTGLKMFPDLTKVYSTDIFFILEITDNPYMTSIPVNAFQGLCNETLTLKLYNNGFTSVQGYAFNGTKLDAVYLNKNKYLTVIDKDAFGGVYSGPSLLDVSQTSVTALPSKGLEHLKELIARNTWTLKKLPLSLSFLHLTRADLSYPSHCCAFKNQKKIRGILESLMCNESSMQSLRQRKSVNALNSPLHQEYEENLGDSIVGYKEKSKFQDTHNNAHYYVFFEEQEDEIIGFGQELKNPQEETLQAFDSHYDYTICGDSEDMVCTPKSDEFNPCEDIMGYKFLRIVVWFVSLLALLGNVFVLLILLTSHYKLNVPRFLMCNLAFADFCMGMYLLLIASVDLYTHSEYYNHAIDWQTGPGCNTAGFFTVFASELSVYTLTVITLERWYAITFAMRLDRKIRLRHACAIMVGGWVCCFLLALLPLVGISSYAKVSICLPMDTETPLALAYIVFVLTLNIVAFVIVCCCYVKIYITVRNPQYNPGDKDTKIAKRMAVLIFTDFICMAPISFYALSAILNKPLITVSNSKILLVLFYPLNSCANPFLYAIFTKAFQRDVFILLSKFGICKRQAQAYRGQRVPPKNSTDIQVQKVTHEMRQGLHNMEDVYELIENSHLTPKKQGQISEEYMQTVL
Summary of the method: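 TSHR-transfected HEK293 cells (2000/well) in HEPES-buffered HBSS with 70 uM RO 20-1724 were stimulated with 4 nM TSH (EC80, final) in the presence of compound. cAMP was measured by HTRF competition after lysis and 30 min at RT.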

[3] = molecular target: D(1A) dopamine receptor (Homo sapiens) (UniProt P21728); assay: HTS Assay for Allosteric Agonists of the Human D1 Dopamine Receptor: Primary Screen for Agonists (AID 488981)
Chain of D(1A) dopamine receptor (Homo sapiens) (P21728 whole entry, looked up): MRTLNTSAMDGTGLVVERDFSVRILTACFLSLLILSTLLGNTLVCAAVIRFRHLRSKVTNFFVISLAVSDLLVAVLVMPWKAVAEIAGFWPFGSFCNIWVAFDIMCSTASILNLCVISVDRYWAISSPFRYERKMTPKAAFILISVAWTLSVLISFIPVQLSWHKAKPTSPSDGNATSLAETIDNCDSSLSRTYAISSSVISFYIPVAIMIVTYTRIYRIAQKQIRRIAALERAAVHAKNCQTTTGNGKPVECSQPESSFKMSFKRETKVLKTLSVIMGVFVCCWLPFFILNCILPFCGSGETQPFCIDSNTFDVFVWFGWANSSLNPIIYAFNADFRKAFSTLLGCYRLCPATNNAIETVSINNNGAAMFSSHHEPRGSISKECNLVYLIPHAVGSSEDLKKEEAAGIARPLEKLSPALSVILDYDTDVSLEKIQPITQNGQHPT
Excerpt: Dopamine receptors (DARs) are involved in the etiology and/or therapy of a number of neuropsychiatric and endocrine disorders. For instance, all receptor-based antiparkinsonian drugs work via stimulating the […] DAR subtype whereas all FDA-approved antipsychotic agents are antagonists of this receptor. […] There are three different types of allosteric modulators that we are seeking, two of which will stimulate or augment receptor signaling, allosteric agonists and potentiators, while the third, allosteric antagonists, will attenuate receptor signaling. The present primary screening assay measures compound agonism by tracking calcium flux in a […], inducible Hek293 Trex D1 cell line.
Freshly passaged cells are plated in 1536 well black, clear bottom plates at a density of 4000 cells/well in 3 ul of complete media containing 1x tetracycline inducer. After an overnight incubation at […] in 5% CO2, cells are loaded with 2 ul of the no wash Calcium Assay Kit (ABD Bioquest) and incubated at room temperature for 30 to 90 minutes. […] The plate is measured for kinetically at 1 cycle/sec for 180 seconds and is considered to be the agonist portion of the assay (eg, compounds which activate a positive calcium response during this portion are flagged as potential agonists). Following the 180 second read, 1 ul of an EC20 of dopamine is delivered by an onboard pipette head. […]

[4] = molecular target: D(1A) dopamine receptor (Homo sapiens) (UniProt P21728); assay: HTS Assay for Allosteric Agonists of the Human D1 Dopamine Receptor: Primary Screen for Potentiators (AID 488982)
Summary of the method: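 Calcium flux in an inducible, force-coupled HEK293 Trex D1 line (overnight at 30 C): agonist mode is the 180 s kinetic read after compound; potentiator mode is the following 180 s read after dopamine at EC20.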

[5] = molecular target: D(1A) dopamine receptor (Homo sapiens) (UniProt P21728); assay: HTS Assay for Allosteric Agonists of the Human D1 Dopamine Receptor: Primary Screen for Antagonists (AID 488983);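 further: calcium flux response to an EC80 dopamine challenge measured with no-wash dye; nearly all actives have a fitted effect of over 65% in size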
Summary of the method: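 In this primary screen, compounds are applied to calcium-dye-loaded HEK293 T-REx cells with force-coupled D1 expression induced overnight at 30 C. An EC80 of dopamine follows the 180 s compound phase, and calcium is monitored for a further 180 s.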

[6] = Validation screen for small molecules that induce genotoxicity in human embryonic kidney (HEK293T) cells expressing luciferase-tagged ELG1 (AID 493106); conditions: luminescence; further: potency means the concentration at half of the fitted maximal effect
Excerpt: NIH Molecular Libraries Probe Production Network [MLPCN]
NIH Chemical Genomics Center [NCGC]
Assay Provider: Kyungjae Myung, NHGRI, NIH
Keywords: MLPCN, qHTS, NCGC, genotoxicity, cancer
Cancer cells divide rapidly compared to normal cells in the body. During cell division, cancer cells need to duplicate their genome by DNA replication. The failure of genome duplication leads to cancer cells' death. Therefore, inhibitors of DNA replication could specifically kill cancer cells. Based on this concept, many chemotherapeutic agents were developed and have been used to treat cancer patients. However, there are a limited number of agents available in the clinical setting, and some of those that do exist have low efficacy and severe side effects. Therefore, if we can find the compounds that effectively block DNA replication either by directly damaging DNA or by inhibiting other cellular mechanisms, the options for cancer treatment will be broadened. With this in mind, we developed a quantitative high-throughput ELG1-luciferase reporter gene assay. […]
For genotoxicity screening, 2,000 cells in 5 uL/well were dispensed into white, solid-bottom 1536-well plates using a solenoid-based dispenser. […] 5 ul ONE-Glo (Promega) was then added to each plate and following a 30 min incubation at room temperature, luciferase activity was quantified on a ViewLux CCD-based plate reader.

[7] = molecular target: Thyrotropin-releasing hormone receptor (Homo sapiens) (UniProt P34981); assay: qHTS for Small Molecule Agonists and Allosteric Enhancers of Human TRH Receptor: Validation Screen for Agonists (AID 493127;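 active means calcium activation more than 3 SD above the typical response in the agonist read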;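 further: intracellular calcium rise by fluo-8 fluorescence before TRH EC20 addition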); conditions: TRH receptor agonist cell assay; at 2 µM; stronger effect = higher value
Chain of Thyrotropin-releasing hormone receptor (Homo sapiens) (P34981 whole entry, looked up): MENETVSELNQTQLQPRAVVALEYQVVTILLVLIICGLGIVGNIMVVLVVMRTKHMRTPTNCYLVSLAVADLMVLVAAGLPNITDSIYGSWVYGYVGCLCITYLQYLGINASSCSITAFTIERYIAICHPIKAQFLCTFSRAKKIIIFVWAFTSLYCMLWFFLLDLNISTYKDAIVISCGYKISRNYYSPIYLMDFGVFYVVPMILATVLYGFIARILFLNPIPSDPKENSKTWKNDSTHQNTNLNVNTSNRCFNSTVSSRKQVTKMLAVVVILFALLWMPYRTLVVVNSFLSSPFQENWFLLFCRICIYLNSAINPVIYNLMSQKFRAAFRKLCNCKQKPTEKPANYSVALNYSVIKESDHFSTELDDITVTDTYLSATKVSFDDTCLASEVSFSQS
Summary of the method: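 Kinetic fluorescence assay of agonist-induced calcium release: overnight-plated TRHR cells, room-temperature fluo-8 loading, baseline then compound addition with per-second reads.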

[8] = Nrf2 qHTS screen for inhibitors: Validation (AID 493153; active means well fitted inhibition curve with a large enough effect in the main read-out, with a control signal flat, not every such curve was filed as active); conditions: viability change: measured here: cytotoxicity max response
Summary of the method: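 In this counterscreened reporter format, each well gives two signals: CellTiter-Fluor fluorescence for cytotoxicity and ARE-luciferase luminescence for Nrf2 function. A549 ARE_Fluc cells in 5% FBS OPTI-MEM were exposed to compound titrations for 18-24 h.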

[9] = molecular target: Transient receptor potential cation channel subfamily V member 1 (Homo sapiens) (UniProt Q8NER1); assay: HTS Assay for Compounds that Act as Enhancers of the Vanilloid Receptor 1 (AID 488979)
Chain of Transient receptor potential cation channel subfamily V member 1 (Homo sapiens) (Q8NER1 whole entry, looked up): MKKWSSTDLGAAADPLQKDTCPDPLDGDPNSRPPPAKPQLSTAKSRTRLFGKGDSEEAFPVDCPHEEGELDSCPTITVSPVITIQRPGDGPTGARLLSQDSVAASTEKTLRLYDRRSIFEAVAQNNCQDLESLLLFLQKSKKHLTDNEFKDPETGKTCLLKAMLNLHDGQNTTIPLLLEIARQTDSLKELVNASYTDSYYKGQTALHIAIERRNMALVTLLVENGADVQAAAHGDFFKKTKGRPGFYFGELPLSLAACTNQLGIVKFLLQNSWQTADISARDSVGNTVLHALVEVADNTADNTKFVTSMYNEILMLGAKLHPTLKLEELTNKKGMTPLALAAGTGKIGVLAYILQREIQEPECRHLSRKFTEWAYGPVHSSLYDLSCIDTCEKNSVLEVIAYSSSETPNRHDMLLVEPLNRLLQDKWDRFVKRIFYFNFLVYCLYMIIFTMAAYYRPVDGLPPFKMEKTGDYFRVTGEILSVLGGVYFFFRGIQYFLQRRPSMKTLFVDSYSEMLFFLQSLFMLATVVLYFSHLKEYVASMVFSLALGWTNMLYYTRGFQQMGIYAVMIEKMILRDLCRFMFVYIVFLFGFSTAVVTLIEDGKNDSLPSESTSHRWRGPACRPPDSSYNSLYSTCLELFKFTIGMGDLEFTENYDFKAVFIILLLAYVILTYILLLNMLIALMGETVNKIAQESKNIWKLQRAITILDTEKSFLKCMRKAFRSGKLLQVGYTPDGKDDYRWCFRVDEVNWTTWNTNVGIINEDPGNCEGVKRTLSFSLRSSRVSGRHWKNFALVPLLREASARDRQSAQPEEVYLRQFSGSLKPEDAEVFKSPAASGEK
Excerpt: The transient receptor potential ion channel, family V, number 1, (TRPV1) is one of the most important molecular transducers of painful stimuli and a potential target for analgesic drug development. Although recent clinical trials with orthosteric antagonists have not produced a successful drug because of a hyperthermia side effect and their tendency to block thermal noxious pain, this ion channel is undeniably well placed in the pain pathway, and the idea of blocking pain signals before they enter the CNS is an excellent concept and of proven efficacy when TRPV1 agonists are used. […]
The amount of accumulated calcium is precisely quantified using the FDSS kinetic reader and the calcium dye.
For the HTS assay, freshly prepared cells are plated at a density of 2000/well in 3 ul medium in 1536-well plates and cultured overnight at 35.5C. […] Plates will be loaded into the FDSS kinetic reader and a 1 sec / cycle for 10 second baseline signal will be measured. Compound library will then be added with a pintool at 23 nl and measured kinetically for 3 minutes. This portion of the read is considered the agonist portion of the screen. […] Signal will be measured kinetically for an additional 2 minutes. This portion of the read is considered the allosteric enhancer portion of the screen.
The FDSS reader has a standard filter set capable of measuring calcium bound Fluo-8 (ex=480 and em=520 nm).

| Compound | outcome [1] | outcome [2] | outcome [3] | outcome [4] | outcome [5] | Potency [6] | activation [7] | outcome [8] | viability change [8] [%] | outcome [9] |
| --- | --- | --- | --- | --- | --- | --- | --- | --- | --- | --- |
| O=c1c2ccccc2nc2n1CCc1c-2[nH]c2ccccc12 | inactive | inactive | inactive | inactive | inactive | 8.2 µM (active) | -4.5% (inactive) | inactive | -3.53 |  |
| CC[C@H](CO)Nc1nc(NCc2ccccc2)c2ncn(C(C)C)c2n1 |  | inactive |  |  |  |  | 0.312% (inactive) |  |  | inactive |
